Screening data from PubChem BioAssay.
GLP1R inv ag – acts as inverse agonist at human GLP-1 receptor; Potency, µM (highest dose often 38.3 µM), without a hit: at the highest dose activity change, negative = inhibition, most hits filed as inhibitors; 410,000 compounds, 1.6% hits; HEK293 GLP-1R CRE-luciferase, luminescence, 24 h; GLP-1R form is constitutively active; note: potency is the fitted concentration of half-maximal effect; % is set by controls: 0 for no effect and ±100 for the full control effect; nearly all actives have a fitted effect of over 55% in size
Target sequence (P43220 whole entry, looked up): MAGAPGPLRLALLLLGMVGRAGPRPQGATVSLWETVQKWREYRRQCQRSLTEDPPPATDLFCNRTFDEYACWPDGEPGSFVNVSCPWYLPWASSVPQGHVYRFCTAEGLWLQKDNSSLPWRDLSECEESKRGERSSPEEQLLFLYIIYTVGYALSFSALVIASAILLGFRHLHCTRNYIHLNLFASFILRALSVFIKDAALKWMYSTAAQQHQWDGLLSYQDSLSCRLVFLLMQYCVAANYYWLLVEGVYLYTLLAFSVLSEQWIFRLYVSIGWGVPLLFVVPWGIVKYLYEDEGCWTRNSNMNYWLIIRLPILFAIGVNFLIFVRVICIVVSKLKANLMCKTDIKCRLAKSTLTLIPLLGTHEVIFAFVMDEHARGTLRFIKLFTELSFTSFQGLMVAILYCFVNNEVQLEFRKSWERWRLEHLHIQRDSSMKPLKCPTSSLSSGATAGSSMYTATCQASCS
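Cells are plated, allowed 12 hours at 37 deg C, then treated with compounds for 24 hr before luciferase detection reagent is added and luminescence is read after 12 min at room temperature. The HEK293 line carries constitutively active GLP-1R with a cAMP-responsive reporter.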
DRD3 antagonist – antagonists of human D3 dopamine receptor. P35462. D3R cells, DiscoveRx beta-arrestin luminescence, antagonist mode; stronger effect = lower value. max response, negative = inhibition, %. 360,000 compounds, 2.5% hits; in the data active = max response below about -50%; inconclusive = no clear call, values can overlap the other calls; note: % is set by controls: 0 for no effect and ±100 for the full control effect
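Cells plated overnight at 1500 cells/well, then exposed to library compounds with dopamine controls for 90 minutes at 37 degrees C. DiscoveRx reagent added for 30–60 minutes at room temperature; luminescence read, quantitative HTS format.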
GLP1R ag – GLP-1 receptor (human) agonism; Potency, µM (series often up to 45.6 µM), inactives show at the highest dose activation, hits mostly activators; 380,000 compounds, 0.007% hits; AID 624172; P43220; HEK293 GLP-1R CRE-luciferase, luminescence, 4-6 h; cells express a hypersensitive GLP-1R form; note: potency is the fitted concentration of half-maximal effect; % of control where 0% means no effect
DRD3 agonist – D3 dopamine receptor (human) agonism; P35462; D3R DiscoveRx beta-arrestin cells, luminescence, 90 min; max activation, %; 410,000 compounds, 0.58% hits; AID 652048; in the data active = max activation above about 30%; note: 0% is about no effect
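Agonist mode: compounds and dopamine controls were applied to plated cells for 90 min at 37 degrees C after an overnight attachment at 1500 cells/well. Luminescent read-out followed 30 - 60 minutes at room temperature with DiscoveRx detection reagent.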
* hit, by the source's call. Hits are enriched below; roughly 4.3% of the tested compounds scored in any of these assays. Unless noted, calls come from the whole dose curve; as a rule, active = well fitted curve in the direction sought with a large enough effect; inconclusive = small, poorly fitted or top-dose-only effect, or another doubt; inactive = no such curve, though single readings can be large; an effect the other way counts as inactive or inconclusive.

How did C(=C\c1ccccc1)/CN1CCN(C(c2ccccc2)c2nnnn2C2CCCC2)CC1 (stereo not given) do in these assays?
GLP1R inv ag: inconclusive; DRD3 antagonist: inconclusive; GLP1R ag: -1%; DRD3 agonist: -11

What do the screens show for `CN1/C(=C\C(=O)Nc2ccc(Cl)cc2)C(C)(C)c2ccccc21`?
GLP1R inv ag: 10µM*; DRD3 antagonist: 13; GLP1R ag: 17%; DRD3 agonist: 3

Results for Cc1ccc(C(=O)CSc2nc(C)cc(C)c2C(N)=O)cc1 ?
GLP1R inv ag: 12%; DRD3 antagonist: -14; GLP1R ag: 4%; DRD3 agonist: -1

Results for Cc1cc(O)c(C(c2ccccc2)N2CCC(C)CC2)c(=O)n1Cc1ccco1 (stereo not given) ?
GLP1R inv ag: -8%; GLP1R ag: 1%; DRD3 agonist: -12

How did COc1cccc(COC(=O)c2ccc(-c3nnn(Cc4ccccc4)n3)cc2)c1 do in these assays?
GLP1R inv ag: -7%; DRD3 agonist: -6

What do the screens show for `O=C(CSc1nnc(-c2ccco2)n1CC1CCCO1)c1ccc(F)cc1` (stereo not given)?
GLP1R inv ag: -13%; DRD3 antagonist: -67*; GLP1R ag: 10%; DRD3 agonist: 6

How did COc1ccc(OC)c(NC(=O)CN(Cc2ccc(F)cc2)C2CCCCC2)c1 do in these assays?
GLP1R inv ag: 3.5µM*; DRD3 antagonist: 26; GLP1R ag: 8%; DRD3 agonist: 14

Results for Clc1cccc(-c2nnc(CN3CCN(c4ccccn4)CC3)o2)c1 ?
GLP1R inv ag: 19%; DRD3 agonist: 95*

Results for CCOC(=O)C1CCN(Cc2cnc(NC(=O)OC)s2)CC1 ?
GLP1R inv ag: 3%; DRD3 antagonist: -7; GLP1R ag: 1%; DRD3 agonist: 11

What do the screens show for `COc1cccc(CNC(=O)CCC2CCCN(C(=O)c3cccc(Cl)c3)C2)c1` (stereo not given)?
GLP1R inv ag: 11%; DRD3 antagonist: -1; GLP1R ag: 2%; DRD3 agonist: 42*

Results for COCCNC(=O)c1[nH]c2cc(C)ccc2c1Sc1ccc(Cl)cc1 ?
GLP1R inv ag: -6%; DRD3 agonist: 5

How did O=C(NCC1CCN(Cc2ccccc2F)CC1)Nc1ccc(F)c(Cl)c1 do in these assays?
GLP1R inv ag: inconclusive; DRD3 agonist: -18

Results for COc1ccc(-c2nnc(SCC(=O)Nc3ccc(Cl)cc3)n2C)cc1 ?
GLP1R inv ag: 5%; DRD3 antagonist: -57*; GLP1R ag: 18%; DRD3 agonist: -6

Results for CCOC(=O)N1CCN(CC(O)c2ccc3c(c2)CCN3)CC1 (stereo not given) ?
GLP1R inv ag: 0%; DRD3 antagonist: -4; GLP1R ag: 8%; DRD3 agonist: -1

How did COc1ccc(/C=N/OCC(=O)NCC(C)C)c(OC)c1 do in these assays?
GLP1R inv ag: -6%; DRD3 antagonist: 0; GLP1R ag: 0%; DRD3 agonist: -6

Results for Cc1oc(-c2ccccc2F)nc1CN1CCC(C(=O)NCCc2ccccc2)CC1 ?
GLP1R inv ag: inconclusive; DRD3 agonist: -8

What do the screens show for `CCOC(=O)/C(=C\c1ccc(OC)c(OC)c1)C(=O)c1cccnc1`?
GLP1R inv ag: -3%; DRD3 antagonist: -50*; GLP1R ag: 4%; DRD3 agonist: -18

What do the screens show for `O=C(C1=C(O)C(=O)N(CCN2CCOCC2)C1c1cccc([N+](=O)[O-])c1)c1cccs1` (stereo not given)?
GLP1R inv ag: 19%; DRD3 antagonist: inconclusive; GLP1R ag: 5%; DRD3 agonist: -9

How did O=C(Nc1ccccc1)NC(Cc1ccc(O)cc1)C(=O)O (stereo not given) do in these assays?
GLP1R inv ag: -24%; DRD3 antagonist: -65*; GLP1R ag: -8%; DRD3 agonist: 22

What do the screens show for `Cc1ccc(S(=O)(=O)NCc2ccccc2)cc1`?
GLP1R inv ag: 1%; DRD3 antagonist: 10; GLP1R ag: 3%; DRD3 agonist: 9

Results for COc1ccc(C(=O)c2cn(Cc3ccccc3)c3ccccc3c2=O)cc1OC ?
GLP1R inv ag: 4%; DRD3 agonist: -12

How did O=C(Nc1ccccc1)OCC(CN1CCCCC1)OC(=O)Nc1ccccc1 (stereo not given) do in these assays?
GLP1R inv ag: 1%; DRD3 antagonist: -89*; GLP1R ag: -5%; DRD3 agonist: -80

What do the screens show for `CCN1CCSc2ccc(C(=O)NCc3ccccc3Br)cc21`?
GLP1R inv ag: 10µM*; DRD3 antagonist: 8; GLP1R ag: 1%; DRD3 agonist: -4

How did COc1ccc(NC(=O)c2ccc3c(c2)CCN3S(C)(=O)=O)cc1 do in these assays?
GLP1R inv ag: 14%; DRD3 antagonist: -2; GLP1R ag: -6%; DRD3 agonist: 5

What do the screens show for `Cc1ccc(C(C)C)c(OCc2nn(CC(=O)c3ccc(Cl)cc3)c3[n+]2CCCCC3)c1`?
GLP1R inv ag: inconclusive; DRD3 antagonist: -52*; GLP1R ag: 7%; DRD3 agonist: -16

Results for Cc1oc(-c2ccccc2F)nc1CN1CCC(C(=O)NCCC2=CCCCC2)CC1 ?
GLP1R inv ag: 0%; DRD3 antagonist: -57*; GLP1R ag: 7%; DRD3 agonist: -2

What do the screens show for `CC(C)(C)CC(C)(C)NCC(O)COc1c(F)cc(Br)cc1F` (stereo not given)?
GLP1R inv ag: 10µM*; DRD3 antagonist: inconclusive; GLP1R ag: -20%; DRD3 agonist: -10

Results for O=C(c1ccc(F)cc1)N1CCC(c2ccccc2)C1 (stereo not given) ?
GLP1R inv ag: -1%; DRD3 antagonist: -65*; GLP1R ag: 17%; DRD3 agonist: -8

Results for CC(C)C[C@H]1CNC(=O)C(=O)N1CC1CCN(CCc2ccccc2)CC1 ?
GLP1R inv ag: 6%; DRD3 antagonist: -76*; GLP1R ag: 1%; DRD3 agonist: -14

How did COc1ccc(Cn2ccc3nc(C)c(C(=O)Nc4ccc(OC)cc4)cc3c2=O)cc1 do in these assays?
GLP1R inv ag: -18%; DRD3 agonist: -5

Results for COc1cc(OC)cc(-c2nnc(SCC(=O)N(Cc3ccccc3)C(C)(C)C)o2)c1 ?
GLP1R inv ag: 8.9µM*; DRD3 antagonist: 16; GLP1R ag: 4%; DRD3 agonist: 7

Results for CCCN(CC(=O)Nc1ccccc1OC)C(=O)c1ccc2[nH]c3c(c2c1)CC(C)CC3 (stereo not given) ?
GLP1R inv ag: 10µM*; DRD3 antagonist: 26; GLP1R ag: -21%; DRD3 agonist: 13

What do the screens show for `Cc1cccc(C)c1N(CCCc1cccnc1)C(=O)C(C)N` (stereo not given)?
DRD3 agonist: 4

How did COc1ccc(NC(=O)CSc2oc(-c3cccs3)nc2S(=O)(=O)c2ccccc2)c(OC)c1 do in these assays?
GLP1R inv ag: -24%; DRD3 agonist: 59*

How did CCNC(=O)C1(C)CCN(C(=O)c2cccc(OC(C)=O)c2C)C1 (stereo not given) do in these assays?
GLP1R inv ag: 7%; DRD3 antagonist: 21; GLP1R ag: -5%; DRD3 agonist: 7
